Measurements: PubChem BioAssay AID1445 (SRMLSC, 2008)
The campaign covered roughly 220,000 compounds. About 910 (0.41%) were called active. This excerpt belongs to a sample that is enriched for actives. Potency and affinity values are given separately. A number with no mark means an inactive call.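 How the source made its calls: active means primary inhibition above the hit cutoff, then over 50% inhibition at one or more dose response concentrations (cut at about 23% in these data, passing the limit was not always enough); inconclusive means conflicting primary data, or primary hits not chosen for dose response; inactive means low primary inhibition, or under 50% at every dose.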

molecular target: Aminopeptidase N (Plasmodium falciparum (isolate 3D7)) (UniProt O96935); test: malaria alanyl aminopeptidase activity blockers – biochemical, fluorogenic H-Leu-NHMec substrate, 1536-well (AID 1445); details: recombinant M1AAP, H-Leu-NHMec fluorogenic kinetic assay; at 30 µM, stronger effect = higher value unless noted;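 further: plate controls were DMSO full reaction for no effect and no enzyme background for full effect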
Sequence (O96935 whole entry, looked up): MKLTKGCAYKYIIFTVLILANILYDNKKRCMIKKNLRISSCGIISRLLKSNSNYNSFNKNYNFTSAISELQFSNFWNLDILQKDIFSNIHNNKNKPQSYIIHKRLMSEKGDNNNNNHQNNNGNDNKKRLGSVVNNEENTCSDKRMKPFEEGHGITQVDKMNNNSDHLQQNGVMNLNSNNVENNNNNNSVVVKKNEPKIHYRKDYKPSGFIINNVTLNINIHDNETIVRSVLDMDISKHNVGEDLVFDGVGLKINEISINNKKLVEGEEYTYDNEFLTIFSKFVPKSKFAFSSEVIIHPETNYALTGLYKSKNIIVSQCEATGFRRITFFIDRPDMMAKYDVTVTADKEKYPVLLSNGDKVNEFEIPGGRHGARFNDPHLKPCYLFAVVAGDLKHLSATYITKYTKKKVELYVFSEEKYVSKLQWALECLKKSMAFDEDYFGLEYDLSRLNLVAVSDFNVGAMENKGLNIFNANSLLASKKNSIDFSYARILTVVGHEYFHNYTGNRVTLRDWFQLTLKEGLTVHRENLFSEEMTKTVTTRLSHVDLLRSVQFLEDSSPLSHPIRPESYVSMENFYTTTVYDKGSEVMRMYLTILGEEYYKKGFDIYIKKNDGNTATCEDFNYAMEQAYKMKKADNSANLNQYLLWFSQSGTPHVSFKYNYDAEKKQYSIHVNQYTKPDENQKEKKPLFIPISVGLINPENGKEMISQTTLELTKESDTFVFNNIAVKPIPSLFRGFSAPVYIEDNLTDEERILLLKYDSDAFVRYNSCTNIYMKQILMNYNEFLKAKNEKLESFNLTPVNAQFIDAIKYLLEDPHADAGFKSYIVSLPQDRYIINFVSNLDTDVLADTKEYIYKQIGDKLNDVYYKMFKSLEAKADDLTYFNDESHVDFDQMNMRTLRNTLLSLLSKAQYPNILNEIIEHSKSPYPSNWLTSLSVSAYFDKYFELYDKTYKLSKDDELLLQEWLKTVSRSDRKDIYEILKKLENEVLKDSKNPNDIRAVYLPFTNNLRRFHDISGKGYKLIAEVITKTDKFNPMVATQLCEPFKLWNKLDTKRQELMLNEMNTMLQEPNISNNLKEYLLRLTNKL

Row | SMILES | inhibition
1 | COc1ccc([N+](=O)[O-])cc1N(CC(O)CN1CCCCC1)S(=O)(=O)c1ccc(C)cc1 (stereo unspecified) | 8.41%
2 | O=C(Nc1cc(C(F)(F)F)ccc1Cl)C(Sc1nnc(-c2cccs2)o1)c1ccccc1 (stereo unspecified) | -4.08%
3 | Cc1nn2c(-c3ccccn3)ccnc2c1Br | 7.82%
4 | Cc1c(NC(=O)c2ccc3c(c2)C(=O)N(Cc2ccco2)C3=O)cccc1C(=O)O | 3.77%
5 | COc1cc(/C=C2\SC(c3ccc(C)cc3)=NC2=O)cc(OC)c1OC | -0.48%
6 | Cc1cc(NS(=O)(=O)c2ccc(NC(=O)C(C(C)C)N3C(=O)c4ccccc4C3=O)cc2)nc(C)n1 (stereo unspecified) | 11.3%
7 | CC(C)c1ccc(S(=O)(=O)N2CCN(C(=O)c3ccco3)CC2)cc1 | 0.71%
8 | COC(=O)CP(=O)(c1ccccc1)c1ccccc1 | 6.71%
9 | C/C=C/c1ccc(OCCOc2ccc(C=O)cc2)c(OC)c1 | 9.05%
10 | Cc1cc(NS(=O)(=O)c2ccccc2)c([N+](=O)[O-])cc1C | 14%
11 | CCOC(=O)C1CCN(C(=O)COc2ccc(N(C)S(=O)(=O)c3ccc(OCC)cc3)cc2)CC1 | -2.18%
12 | Cc1ccc(NC(=O)c2cc([N+](=O)[O-])ccc2N2CCCC2)cc1 | 9.65%
13 | CC(C)CC1C(C#N)=C(N)Oc2n[nH]c(-c3cccs3)c21 (stereo unspecified) | -0.26%
14 | Cc1cc(C)c(S(=O)(=O)Nn2cnnc2)c(C)c1 | -1%
15 | Cc1cccc(CN2CCN(CCCc3ccccc3)CC2)c1 | -1.11%
16 | Cc1ccc2c(c1)-c1c(cnn1CC(=O)O)CO2 | 0.53%
17 | CS(=O)(=O)N1CCC(C(=O)NCc2ccc(F)cc2)CC1 | 12.5%
18 | COC(=O)Cc1[nH]n(-c2ccccc2)c(=O)c1C=Nc1ccc(C)cc1 | -0.62%
19 | O=c1c2ccccc2nc(SCc2cc(F)ccc2F)n1C1CCCC1 | 6.96%
20 | O=C(Nc1cccc(-c2nc3ccccc3o2)c1)c1cccnc1 | 8.84%
21 | Cc1ccc(S(=O)(=O)N2CCN(C(=O)CC(C)(C)C)CC2)cc1 | 3.77%
22 | O=C(Nc1ccccc1)Oc1ccccc1N1CCOCC1 | 2.65%
23 | CCc1ccc(C(=O)CN2C(=O)NC(C)(CCc3ccccc3)C2=O)cc1 (stereo unspecified) | 0.01%

Row | SMILES | inhibition
24 | COc1cc(/C=C2\SC(c3ccc(C)cc3)=NC2=O)ccc1O | 9.74%
25 | COC(=O)CSC1=C(C#N)C(c2ccc(C(C)C)cc2)CC(=O)N1 (stereo unspecified) | 23.7% (active)
26 | O=C(Nc1cccc(O)c1)c1cnn2cccnc12 | 13.6%
27 | Cc1c2c(nc3c(C(=O)NC4CCCCC4C)cnn13)CCCC2 (stereo unspecified) | 3.74%
28 | COc1ccccc1N1CCN(C(=O)CSc2ccccc2)CC1 | -1.68%
29 | COc1ccc(-c2nc(CSCC(=O)N3CCN(c4cccc(C)c4)C(C)C3)c(C)o2)cc1OC (stereo unspecified) | 23.8% (active)
30 | Cc1ccc2nc(CSc3nnc(Cc4cccs4)n3C3CCCCC3)cc(=O)n2c1 | 14.2%
31 | O=C(O)c1ccc(-c2ncc[nH]2)cc1 | 2.64%
32 | CCc1cc(=O)oc2cc(C)c(CN3CCCC3)c(O)c12 | 13.6%
33 | CC(NC(=O)c1cc(-c2ccc3c(c2)OCO3)nc2ccccc12)C(C)(C)C (stereo unspecified) | 3.57%
34 | COc1ccccc1N1CCN(S(=O)(=O)CC23CCC(CC2=O)C3(C)C)CC1 (stereo unspecified) | -1.74%
35 | Cc1nc(N)nc(-c2ccccc2O)n1 | 7.96%
36 | COc1ccc(S(=O)(=O)Nc2nncs2)cc1 | -0.42%
37 | O=C(Nc1ccccc1)N1CCn2c1nc1ccccc12 | 3.81%
38 | NS(=O)(=O)c1ccc(-c2ccc(/C=N/NC(=O)c3ccccc3O)o2)cc1 | 11.7%
39 | O=S(=O)(Cc1ccccc1)Nc1ccc(Br)cn1 | 1.35%
40 | Cc1cc2c(c(SCC(N)=O)n1)C(=O)OC2 | 0.63%
41 | Cc1[nH]n(-c2cccc(Cl)c2)c(=O)c1-c1ccc(Cl)cc1 | 27.2% (active)
42 | O=C(CSc1nnc(NCc2ccccc2)s1)NC1CCS(=O)(=O)C1 (stereo unspecified) | -0.46%
43 | O=C(O)Cc1ccc(-c2ccccc2-c2ccccc2)cc1 | 6.14%
44 | COc1ccc(-c2cc(-c3nnc(-c4ccncc4)o3)c3ccccc3n2)cc1 | 7.37%
45 | O=C(O)CCN1C(=O)/C(=C\c2ccc(-c3nc4ccccc4s3)o2)SC1=S | 20.7%
46 | Cc1c(C(c2ccc(O)cc2)c2c(C)n(C)n(-c3ccccc3)c2=O)c(=O)n(-c2ccccc2)n1C | -4.97%
